Only a selection was taken, and hits are over-represented in it overall.
U2OS ROS induce = ROS inducers in U2OS cancer cells, primary screen, cell-based, H2DCF-DA fluorescence; U2OS ROS induction; ROS induction (% of piperlongumine), % at 10 µM; 2% of 46,000 active; in the data active = ROS induction above about 79%, passing the limit was not always enough;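 note: 0% = DMSO vehicle median and 100% = reference compound median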
PD-1 reversal = activators reversing PD-1 mediated T-cell inhibition, primary screen, luminescence, primary human CD4 T cells, PD-L1 beads. CellTiter-Glo 96 h. activation, % (concentration not given with the values). 29,000 tested, under 10 active; call rule not given here;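 note: 0% = median vehicle wells and 100% = positive control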
NOMO-1 viab = NOMO-1 AML cell viability reduction, primary screen, STK33 inhibitor project, CellTiter-Glo luminescence | NOMO-1 AML viability, 72 h | AID 2330, 2010 | inhibition, % (concentration not given with the values) | 7.5% of 37,000 active; in the data active = inhibition above about 80%
Numbers without * were called inactive; ? = inconclusive; nt = not tested or not shown.

SMILES | U2OS ROS induce | PD-1 reversal | NOMO-1 viab
COc1ccc2ncc(S(=O)(=O)c3ccccc3)c(N3CCC(C(N)=O)CC3)c2c1 | 35.2 | nt | nt
Cc1ccc2c(c1)C(O)(CC(=O)c1ccccc1[N+](=O)[O-])C(=O)N2 (centres undefined) | nt | nt | 15.0
CN(C)C(=O)CSc1nnc(-c2ccco2)o1 | -9.2 | nt | nt
CCC(=O)OCC(=O)[C@@]1(OC(=O)CC)[C@@H](C)CC2C3CCC4=CC(=O)C=C[C@]4(C)C3(F)[C@@H](O)C[C@@]21C (some centres undefined) | -4.9 | nt | -0.1
COc1ccc(NC(=O)N(C)C[C@H]2Oc3ccc(NC(=O)NC4CCCCC4)cc3CC(=O)N([C@H](C)CO)C[C@H]2C)cc1 | 82.6* | -0.6 | 17.1
CC1(C)CCc2cc(-c3ccn(S(=O)(=O)c4ccc(Cl)cc4)n3)ccc2O1 | 96.4* | -0.7 | 67.9
O=C(CCN1C(=O)COc2ccccc21)NC1CCCCCC1 | -5.3 | nt | nt
O=C(Cn1c(=O)c2cccn2c2ccccc21)NC1CCCc2ccccc21 (centres undefined) | 37.4 | nt | nt
Cc1noc(C)c1NC(=O)Nc1cccc2c1O[C@H](CN(C)S(C)(=O)=O)[C@@H](C)CN([C@H](C)CO)C2=O | -6.5 | 0.6 | 13.7
CC(C)NC(=O)N(C)C[C@@H]1Oc2c(NC(=O)CCCCCC(=O)Nc3ccccc3N)cccc2C(=O)N([C@H](C)CO)C[C@H]1C | 53.5 | 0.7 | 6.6
C[C@@H]1CN([C@H](C)CO)C(=O)Cc2cc(NC(=O)Nc3ccccc3)ccc2O[C@@H]1CN(C)Cc1ccc(Cl)c(Cl)c1 | 19.3 | -1.7 | 99.0*
COc1ccc(CN(C)C[C@@H]2OCCCC[C@@H](C)Oc3ccc(NS(=O)(=O)c4ccccc4)cc3C(=O)N([C@H](C)CO)C[C@@H]2C)cc1 | 47.6 | nt | 26.4
CCn1c(C(=O)N2CCCC(C(=O)N3CCN(c4cccc(C)c4C)CC3)C2)cc2sccc21 (centres undefined) | 14.4 | nt | nt
Cc1c(Cc2ccccc2)c(=O)oc2cc(OC(C)C)ccc12 | 53.0 | -0.4 | 61.7
CCCNC(=O)CSc1c(-c2ccccc2)c2cc(Cl)ccc2[nH]c1=O | 8.7 | nt | nt
COc1ccc(-n2c(-c3ccc(Cl)cc3)n[nH]c2=S)cc1 | 22.4 | -0.2 | 1.2
Cc1ccc(-c2cc(C(F)(F)F)n3ncc(C(=O)NCc4ccco4)c3n2)cc1 | 95.5* | -4.8 | 11.6
CC(C)(C)C(=O)Cn1nnc(-c2cccc(C(F)(F)F)c2)n1 | -2.9 | nt | nt
C[C@H]1CN([C@@H](C)CO)C(=O)c2cccc(NC(=O)CCCCCC(=O)Nc3ccccc3N)c2O[C@@H]1CN(C)Cc1ccncc1 | 2.0 | 1.4 | 13.1
N#CC(C(N)=S)=C1CCCC1 | -12.5 | nt | nt
COc1ccc(NC(=O)Nc2ccc3c(c2)C(=O)N([C@H](C)CO)C[C@@H](C)[C@H](CN(C)Cc2ccc(C(F)(F)F)cc2)O3)cc1 | -4.5 | -1.4 | 49.2
C[C@@H]1CN([C@@H](C)CO)C(=O)c2cccc(NC(=O)Nc3ccc(C(F)(F)F)cc3)c2O[C@H]1CN(C)Cc1ccc2c(c1)OCO2 | 43.2 | -7.3 | 84.8*
Cc1noc(C)c1NC(=O)N(C)C[C@H]1Oc2ccc(NC(=O)NC3CCCCC3)cc2CC(=O)N([C@@H](C)CO)C[C@@H]1C | 103.9* | 0.3 | 2.5
CCOc1cc(/C=C2\SC(=O)N(Cc3ccc(F)cc3)C2=O)ccc1O | 9.6 | nt | nt
Cc1ccc(-c2cc(C(F)F)n3ncc(C(=O)NCc4ccco4)c3n2)cc1 | 110.8* | -4.9 | 24.6
SMILES | U2OS ROS induce | PD-1 reversal | NOMO-1 viab
Cc1sc(-c2ccc(-c3csnn3)cc2)nc1-c1ccccc1 | -4.6 | nt | nt
CN(Cc1ccccc1)C(=O)CSc1nc(NCc2ccc(Cl)cc2)c2ccccc2n1 | 22.2 | nt | nt
C[C@@H]1CN([C@H](C)CO)C(=O)Cc2cc(NC(=O)Nc3ccc(C(F)(F)F)cc3)ccc2O[C@H]1CN(C)C(=O)Nc1ccc(C(F)(F)F)cc1 | -2.2 | -2.7 | 49.0
O=C(O)CCS(=O)(=O)c1cccc2cccnc12 | -0.8 | 2.1 | -25.1
Cc1sc2ncn(CC(=O)Nc3ccc(Oc4ccccc4)cc3)c(=O)c2c1C | 17.1 | -1.4 | 19.6
CNC1CCc2cc(OC)c(OC)c(OC)c2-c2ccc(OC)c(=O)cc21 (centres undefined) | 2.3 | -21.4 | 97.4*
COc1cc2c(cc1NC(=S)NCc1ccco1)oc1ccccc12 | 45.4 | -9.8 | 92.7*
CCOC(=O)c1ccccc1NC(=O)C(C)Oc1ccc2c(C)cc(=O)oc2c1 (centres undefined) | nt | nt | 103.8*
CC(C)CC(NS(=O)(=O)c1cccc2nsnc12)C(=O)O (centres undefined) | nt | nt | 5.2
C=C1C(=O)O[C@H]2C1CCC(C)=C1C(=O)C=C(C)[C@@H]12 (some centres undefined) | 72.2 | 1.1 | 114.9*
C[C@@H]1CN([C@@H](C)CO)C(=O)Cc2cc(NC(=O)Nc3ccc(C(F)(F)F)cc3)ccc2O[C@@H]1CN(C)S(=O)(=O)c1cn(C)cn1 | -5.6 | -0.6 | 111.9*
CCCc1nnc2c3c4c(sc3ncn12)CCCC4 | 16.3 | nt | nt
O=c1oc(-c2cccc(Cl)c2)nc2c1cnn2-c1ccccc1 | 3.8 | -1.5 | 115.0*
COc1ccc(CN(C)C[C@@H]2Oc3ccc(NS(=O)(=O)c4cccs4)cc3C(=O)N([C@H](C)CO)C[C@@H]2C)cc1 | 14.8 | -0.9 | 10.1
COc1ccc(S(=O)(=O)N(C)C[C@H]2Oc3ccc(NC(=O)Nc4ccc(C(F)(F)F)cc4)cc3C(=O)N([C@@H](C)CO)C[C@H]2C)cc1 | 21.5 | 1.3 | 60.5
C=CCn1c2ccccc2c2nnc(SCC(=O)c3ccc(Cl)cc3)nc21 | 70.3 | -2.2 | 12.1
C[C@H]1CN([C@@H](C)CO)C(=O)Cc2cc(NC(=O)Nc3ccccc3)ccc2O[C@@H]1CN(C)Cc1ccc(Cl)c(Cl)c1 | 69.1 | -0.4 | 31.3
O=c1ccc2cc(S(=O)(=O)NCCN3CCN(c4cccc(Cl)c4)CC3)ccc2[nH]1 | 11.5 | nt | nt
C[C@@H]1CN([C@H](C)CO)C(=O)c2cccc(NC(=O)Nc3ccc4c(c3)OCO4)c2O[C@H]1CN(C)Cc1ccc(C(F)(F)F)cc1 | 21.5 | nt | 103.7*
C[C@H](CO)N1C[C@H](C)[C@H](CN(C)Cc2ccc3c(c2)OCO3)Oc2c(NC(=O)Nc3ccc4c(c3)OCO4)cccc2C1=O | -1.7 | 1.0 | ?
Cc1ccc(C(C)C)cc1OCC(O)Cn1c(C)nc2ccccc21 (centres undefined) | 7.8 | -7.6 | 105.5*
CC(=O)OCC1(C)CC2[C@]3(CO[C@@]24CCC2[C@@]5(C)CC[C@H](O[C@@H]6OC[C@@H](O)[C@H](O)[C@H]6O)[C@@](C)(CO)C5CC[C@@]2(C)[C@]4(C)C[C@H]3O)[C@@H](O)C1 (some centres undefined) | -3.4 | -6.3 | 122.9*
CCCCc1nc2sc3c(Cl)ncnc3c2c2c1COC(C)(C)C2 | 112.9* | nt | nt
O=C(NCc1ccccc1)c1ccc2c(c1)N(Cc1ccccc1)CCS2 | 5.6 | nt | nt
O=C(c1ccc(Oc2ccccc2)cc1)c1coc2ccc(O)cc12 | 61.2 | 0.0 | 139.3*
C[C@@H]1CN([C@H](C)CO)C(=O)Cc2cc(NS(=O)(=O)c3cccs3)ccc2O[C@H]1CN(C)Cc1ccc(Oc2ccccc2)cc1 | ? | nt | 88.5*
COc1cc2c(cc1OC)C1C(C)C(=O)C3=C(CSCC3=O)N1CC2 (centres undefined) | 1.2 | nt | nt
CCc1ccccc1NC(=O)CCn1c(=O)c2cccn2c2ccccc21 | -7.3 | nt | nt

Assay outcomes as filed in PubChem.
